Reference: PubChem BioAssay AID493203 (National Center for Advancing Translational Sciences (NCATS), 2011)
Inconclusive results are not listed. A call without a number means that no potency is given here. Activity calls are given as the source filed them. The call rests on the fitted dose curve; in most records, active means well fitted activation curve with a large enough effect; inconclusive means small, poorly fitted or top-dose-only effect; inactive means flat fitted curve, though single readings scatter.

Assay: qHTS Assay for NPC1 Promoter Activators: Initial hit validation from the primary screen
Conditions: Huh7 NPC1 promoter-luciferase reporter, luminescence, 24 h; series mostly up to 46.1 µM
Procedure, shortened: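 Promoter activation measured as luciferase luminescence (Amplite reagent, 10 minutes ambient) after 24 hours' compound exposure at 37C. Cells: NPC1-luciferase Huh7, 1500 per well, reduced-serum OP-MEM I plus 10% FBS.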
Potency means the concentration at half of the fitted maximal effect.

SMILES	Potency
Cc1nc(-c2ccccn2)sc1C(=O)Nc1ccc(F)cc1F	15.8 µM (active)
CCOC(=O)c1ccccc1NC(=O)CSc1nnc(Cc2cccn2C)n1-c1ccc(F)cc1	inactive
O=[N+]([O-])c1cnccc1Nc1ccc(F)cc1	inactive
O=C(CSc1nnc(-c2ccc([N+](=O)[O-])cc2)o1)Nc1ccccn1	0.628 µM (active)
COc1ccccc1OCCCC(=O)NCc1ccco1	inactive
CCN(CC)S(=O)(=O)c1ccc(NCc2ccccn2)nc1	inactive
C=CCOC(=O)N1CCN(c2cccc(C(F)(F)F)c2)CC1	inactive
O=C(O)C1=CC[C@@H](c2ccc(Cl)cc2)N(S(=O)(=O)c2ccc(Cl)cc2)[C@H]1c1ccccc1	inactive
Cc1ccc(C(=O)Nc2ccc(N3CCN(C)CC3)nc2)cc1	31.5 µM (active)
COC(=O)CSc1nc2cc3c(cc2cc1C#N)OCO3	0.315 µM (active)
COC(=O)c1sccc1NC(=S)OC	inactive
Cc1ccc(C#N)c(SCC(=O)Nc2nccs2)n1	1.12 µM (active)
Cc1ccc2nc(Nc3ccc(Cl)cc3)c3nncn3c2c1	inactive
CCOCC(=O)Nc1c(C(=O)Nc2ccc3c(c2)OCCO3)oc2ccccc12	0.888 µM (active)
CCc1cc(C(=O)Nc2ccccc2)cs1	2.23 µM (active)
CCOc1ccc(S(=O)(=O)NCc2ccccc2)cc1C(N)=O	inactive
Nc1ccccc1C(=O)N/N=C1/C2CN3CCN(C2)CC1(Cc1ccccc1)C3	inactive

SMILES	Potency
CCCN(CCC)CCCNC(=O)c1cc2cc3ccc(Cl)cc3nc2o1	inactive
O=CN1CCN(C(=O)c2ccccc2Cl)CC1	inactive
Cc1cccc(C)c1NC(=O)Nc1cccs1	inactive
COCCNC(=O)C1CCC(CNS(=O)(=O)c2ccc(F)cc2)CC1 (centres undefined)	inactive
O=C(c1cc2cc(Br)ccc2[nH]1)N1CCc2ccccc21	12.5 µM (active)
Cc1ccc(NC(=O)c2cccc(N3C(=O)CCC3=O)c2)nc1	inactive
CCC(=O)N1c2ccccc2NC2=C(C(=O)CCC2)C1c1ccc(N(C)C)cc1 (centres undefined)	inactive
COc1ccccc1NC(=S)NCc1ccc(Cl)cc1	inactive
CC(=O)Nc1nnc(SCC(=O)NCCOc2ccccc2)s1	inactive
Cn1c(SCc2ccccc2)nnc1-c1cnccn1	15.8 µM (active)
O=C(COc1ccccc1F)Nc1ccc(-c2nc3ccccc3s2)cc1	0.25 µM (active)
CCCOP(=O)(c1ccc(N(C)C)cc1)C(O)c1cccnc1 (centres undefined)	inactive
CCOC(=O)c1cc2sccc2n1CC(=O)N1CCCc2ccccc21	inactive
Cc1ccc(C(=O)NCc2ccc3c(c2)OCO3)cc1C	31.5 µM (active)
COc1ccc(S(=O)(=O)N2CCCC(C(=O)NCc3ccncc3)C2)cc1Cl (centres undefined)	inactive
Cc1cc(C)cc(N(CC(=O)NC2CCCC2)C(=O)CNC(=O)c2ccco2)c1	inactive
Cc1csc(NC(=O)CSc2nnc(-c3ccncc3)o2)n1	15.8 µM (active)
